Screening results from PubChem.
ClpP mod – qHTS Assay for Activators of ClpP; ATP-dependent Clp protease proteolytic subunit (Bacillus subtilis (strain 168)), P80244; purified B. subtilis ClpP, FRET peptide cleavage, 20 min; Potency, µM (series often up to 57.5 µM); 1.9% of 340,000 active; AID 651965, 2013; active means well fitted falling curve with a large enough effect; inconclusive means small, poorly fitted or top-dose-only effect; inactive means no such curve, though single readings can be large or run the other way; further: the source files actives as falling curves though it sought activators and does not explain the sign; nearly all actives have a fitted effect of over 65% in size
Target sequence (P80244 whole entry, looked up): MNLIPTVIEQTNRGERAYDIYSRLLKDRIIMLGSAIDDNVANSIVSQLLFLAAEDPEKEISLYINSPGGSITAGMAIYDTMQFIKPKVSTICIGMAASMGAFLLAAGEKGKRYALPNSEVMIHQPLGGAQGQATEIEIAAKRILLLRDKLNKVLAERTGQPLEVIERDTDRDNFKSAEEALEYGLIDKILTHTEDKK
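FRET quenching reversal measured ClpP activation: 10 microg/mL B. subtilis ClpP at pH 8 with the FRET-FV decapeptide, read at 430 nm after 320 nm excitation. The 20-min minus 0-min signal was scaled between DMSO/no-enzyme wells and ADEP (5.8 microM final).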
TDP1 inh – qHTS Assay for Inhibitors of Tyrosyl-DNA Phosphodiesterase (TDP1); 0.28% of 350,000 active; Tyrosyl-DNA phosphodiesterase 1 (Homo sapiens), Q9NUW8; Potency, µM (series often up to 130 µM), actives largely listed as inhibitors; AID 485290, 2010; recombinant TDP1, AlphaScreen DNA substrate cleavage; further: nearly all actives have a fitted effect of over 40% in size
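AlphaScreen read-out: signal falls as enzyme removes the 3' tyrosine-FITC from a 5'-biotinylated DNA oligo (15 nM, 5 min, RT). Enzyme was E. coli-made recombinant Tdp1 at 1 nM, exposed to compound for 15 min beforehand; beads 10 ug/ml, 10 min.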
TDP1 cell CPT – qHTS for Inhibitors of human tyrosyl-DNA phosphodiesterase 1 (TDP1): qHTS in cells in presence of CPT. chicken DT40 Tdp1-/-;hTDP1 cells + 20 nM CPT, ATP luminescence, 48 h. Potency, µM (top dose mostly 46.2 µM), hits mostly inhibitors. 12% of 420,000 active. AID 686979, 2013; further: nearly all actives have a fitted effect of over 55% in size
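Cell growth measured by CellTiter-Glo luminescence after a minimum 48 h, 37 C compound exposure with 20 nM CPT in Tdp1-knockout DT40 cells stably expressing hTDP1, seeded 400/well; qHTS titration format.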
TDP1 cell noCPT – qHTS for Inhibitors of human tyrosyl-DNA phosphodiesterase 1 (TDP1): qHTS in cells in absence of CPT. DT40 Tdp1-/- hTDP1 cells, no CPT, ATP luminescence, 48 h. Potency, µM (doses to about 46.2 µM), most hits filed as inhibitors. 15% of 420,000 active. AID 686978, 2013; further: nearly all actives have a fitted effect of over 55% in size
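Growth kinetics read by CellTiter-Glo luminescence after ≥48 hr at 37 °C. Cells: DT40 Tdp1-/- stably carrying human TDP1, 400 per well, compound exposure in the absence of CPT (DMSO vehicle).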
Numbers stand for hits; i = inactive; ? = inconclusive; nt = no result given; [ ] = dose if it differs, or a comment. In the library only some 17% were active in any assay of this set; here they are far more common. Unless noted, the call rests on the fitted dose curve; in most records, active means well fitted curve in the direction sought with a large enough effect; inconclusive means small, poorly fitted or top-dose-only effect, or another doubt; inactive means no such curve, though single readings can be large; an effect the other way counts as inactive or inconclusive.

SMILES	ClpP mod	TDP1 inh	TDP1 cell CPT	TDP1 cell noCPT
COc1cc(C(=O)N2CCCC(c3cc(C(=O)NCc4ccc(F)cc4)no3)C2)cc(OC)c1C (stereo unspecified)	i	nt	23µM	?
O=C(NCc1ccccc1Cl)c1nnc(Cc2ccc(Cl)cc2)o1	i	i[12.3 µM]	i	i
O=C(N/N=C/c1cccs1)c1cncc(Br)c1	nt	i	i	i
CCOC(=O)c1oc2nc(CC(C)C)c3c(c2c1N)CCCC3	nt	i	23.1µM	23.1µM
CCN(Cc1nc2ccccc2c(=O)[nH]1)C(=O)c1cc2c(s1)CCCCC2	i	i	14.6µM	?
CC(C)(C)c1ccc(CC(=O)N2CCC2(C)C(=O)NCc2ccc(Cl)cc2)cc1 (stereo unspecified)	i	nt	?	21µM
O=C(CC1CCCC1)Nc1ccc(Cl)c(S(=O)(=O)N2CCOCC2)c1	i	i	?	16.4µM
CSc1ccc(C(O)c2ncc(-c3ccccc3Cl)[nH]2)cc1 (stereo unspecified)	i	nt	?	i
COc1ccc(N(C)S(=O)(=O)c2ccc(Cl)c(C(=O)NCC(C)(C)N3CCOCC3)c2)cc1	i	i	9.2µM	9.2µM
Cc1noc(C)c1COc1ccccc1C(=O)NCc1ccco1	i	i	i	i
CCC(c1nnc(SCC(=O)NCCc2ccc(OC)c(OC)c2)n1Cc1ccccc1)N(C)C (stereo unspecified)	i	i	i	i
CC(C)(C)c1ccc(C(=O)NCC2CCCN2S(=O)(=O)c2ccccc2)cc1 (stereo unspecified)	i	nt	8.2µM	12µM
Cc1ccc(S(=O)(=O)ON2C(=O)c3cccc4cccc(c34)C2=O)cc1	i	i	?	16µM
O=C1CCCC2=C1C1(CCCC1)N=C(Nc1nc3cc(Cl)ccc3o1)N2	nt	i	nt	nt
CC(C)Oc1ccc(CNC(=O)c2ccc(NC(=O)N3CCSc4ncccc43)cc2)cc1	?	i	?	?
Cc1c(NC(=O)c2nc3ccccc3n(C)c2=O)cccc1[N+](=O)[O-]	i	i	i	?
Cc1ccc(S(=O)(=O)N2CC3C(=O)C[C@@H](c4ccccc4)N(S(=O)(=O)c4cccc(Cl)c4)C3CC2c2ccccc2)cc1 (stereo partly specified)	i	nt	?	23µM
COc1cc(NC(=O)CSc2nc3[nH]ncc3c(=O)n2-c2ccccc2)cc(OC)c1OC	i	nt	?	26µM
CN(c1cccc(NC(=O)CN(c2ccc(Cl)c(Cl)c2)S(=O)(=O)c2ccccc2)c1)S(C)(=O)=O	i	i	?	21µM
CCOc1ccc(Nc2oc(/C=C/c3cccc(OC)c3)nc2C#N)cc1	i	i	?	23µM
CO/N=C(\C)CCN1CCCCc2nc(C)c(C)cc21	nt	i[21 µM]	nt	nt
CC(=O)c1cccc(N2C(=O)CC(N3CCN(S(=O)(=O)c4ccc(Cl)cc4)CC3)C2=O)c1 (stereo unspecified)	i	i	i	i
Cc1c(C(=O)N2CCOCC2)[nH]c2c1C(=O)CC(c1ccccc1Cl)C2 (stereo unspecified)	i	i	3.3µM	4.1µM
Cc1ccc(NC(=O)C2CCCN(C(=O)Nc3ccc(F)cc3)C2)cc1 (stereo unspecified)	nt	i	i	?
COc1cccc(CNC(=O)C2CCCN(c3ncnc4onc(-c5ccc(F)cc5)c34)C2)c1 (stereo unspecified)	i	i	?	?
SMILES	ClpP mod	TDP1 inh	TDP1 cell CPT	TDP1 cell noCPT
O=C(CN1C(=O)NC2(CCCC2)C1=O)OCCOc1ccc(Br)cc1	i	i	15µM	18µM
O=C(O)CNC(=O)[C@@H](CS)Cc1ccccc1	nt	i	nt	nt
Cc1cc(Nc2cccc([N+](=O)[O-])c2)c2cccc(C)c2n1	nt	nt	?	20.6µM
CCOC(=O)CCc1c(C)c2ccc(OCc3cc([N+](=O)[O-])ccc3OC)cc2oc1=O	i	i	26µM	23µM
CC(C)CCN1CCN(Cc2nc(-c3ccc(F)cc3)cs2)CC1CCO (stereo unspecified)	nt	i	i	i
CCN(CC)c1ccc(-c2nc3cnccn3c2NC2CCCC2)cc1	i	i	21µM	?
C1=Cc2ccccc2/C1=C\c1ccc2c(c1)OCO2	i	nt	i	i
COC(=O)C1=C(C)NC(=O)/C1=C\c1cc(C)n(-c2cccc(C)c2)c1C	i	i	?	16µM
CCOC(=O)c1ccc(NC(=O)C2=C(C)Nc3nc(SCc4ccc(Cl)cc4)nn3C2c2ccc(OC)cc2)cc1 (stereo unspecified)	i	i	?	?
Cn1cc(CN2CCCC(C(=O)c3cccs3)C2)c(-c2cccc(Cl)c2)n1 (stereo unspecified)	nt	i	?	16µM
N#Cc1cccc(C#N)c1NCC1CCCO1 (stereo unspecified)	i	nt	i	i
COc1ccc(C(=O)NCC(c2cccs2)N2CCc3ccccc32)c(OC)c1 (stereo unspecified)	i	i	?	15µM
CCN(CC)S(=O)(=O)c1cccc(NC(=O)CCSc2ccc(Cl)cc2)c1	i	i	16µM	21µM
CCN(C(=O)CSc1nc2ccccc2n1CC(=O)NCc1ccc(OC)cc1)c1ccccc1	i	i	?	23µM
CN(C(=O)CSCC(=O)Nc1ccc(Cl)cc1)C1CCCCC1	nt	i	?	15µM
Brc1ccc(N=Nc2ccc3ccccc3n2)cc1	nt	i	i	?
COc1cccc(CN2CCN(CC(=O)Nc3ccccc3Cl)CC2)c1	14.1µM	i	?	16.4µM
NC(=O)[C@@H]1CCCN1Cc1nc(Cc2ccccc2Cl)no1	i	i	i	i
O=c1c2ccccc2nc(/C=C/c2ccc3c(c2)OCO3)n1CCCO	nt	i	i	?
CC(NS(=O)(=O)c1ccc(Br)s1)c1ccccc1 (stereo unspecified)	i	nt	i	?
Cc1cccc(C)c1NS(=O)(=O)c1ccc(-c2cnc(C3CC3)o2)cc1	i	i	0.0058µM	0.12µM
CCC[C@H]1CN(Cc2ccccc2)C(=O)[C@@H]1CC(=O)NC	i	nt	i	i
COc1ccc(NC(=O)C2=CC(c3ccc(C)cc3)=NS(=O)(=O)N2C)cc1	i	nt	16µM	23µM
O=C(c1ccco1)N1CCC2(CC1)CCN(c1ccncc1)CC2	nt	nt	?	21µM
Cc1cc(SCC(=O)Nc2ccc(C(F)(F)F)cc2)nc(=O)[nH]1	i	i	i	i
Cn1nnc2c(N3CCN(c4cccc(Cl)c4)CC3)ncnc21	?	i	?	4.11µM
CCC(=O)Nc1cc(-c2nn(C)c(=O)c3ccccc23)ccc1OC	i	i	i	i
COC(=O)c1c(N)n(-c2ccc(N3CCOCC3)cc2)c2nc3ccccc3nc12	nt	i	nt	nt
CCC1CN(CCNC(=O)c2cscn2)Cc2cc(OC)ccc2O1 (stereo unspecified)	nt	nt	i[9.04 µM]	i
